Data taken from PubChem BioAssay AID651568 (National Center for Advancing Translational Sciences (NCATS), 2012).
In all, about 1,200 compounds went through this assay and about 55 (5%) were called active. Roughly 15% stayed inconclusive and do not appear here. The full list was thinned out, with actives kept by preference. Unmarked numbers belong to inactive results. Calls follow the shape of the dose curve; as a rule, active = well fitted inhibition curve with a large enough effect; inconclusive = small, poorly fitted or top-dose-only effect; inactive = no such curve, though single readings can be large or run the other way.

Experiment: qHTS Assay to Find Inhibitors of Chronic Active B-Cell Receptor Signaling: Hit Validation in Renilla Reporter Assay; also: nearly all actives have a fitted effect of over 70% in size
Conditions: TMD8 IkB-Renilla luciferase reporter, NF-kB signaling; series mostly up to 57.5 µM; activity change, negative = inhibition: at the top concentration
From the text: Diffuse large B-cell lymphoma (DLBCL) is the most common category of non-Hodgkin lymphoma, with ~20,000 new cases per year in the United States. DLBCL should be regarded as a collection of different neoplasms. Microarray gene expression analysis has defined two principal types of DLBCL, named for their similarity to normal B cell stages or activation states: a germinal center B-cell (GCB) type, and an activated B-cell (ABC) type. In ABC-DLBCL, a constitutive high-level activity of the NF-kappaB family of transcription factors has been observed (1) and NF-kappaB target genes are more highly expressed in ABC primary tumors than in GCB tumors. Functional studies have shown a constitutive high-level activity of the IkappaB (inhibitor of kappa-B) kinase (IKK) complex. […] Further analysis of DLBCL primary tumors for NF-kappaB target gene expression imply that although CARD11 is required for constitutive IKK activity in all ABC-DLBCL lines, mutations in CARD11 may be the root cause of IKK activation only in lines or tumors with such mutations. In other words, CARD11 mutations may explain NF-kappaB activation in only 10% of ABC-DLBCL cases. […] This process has been termed 'chronic active BCR signaling' (CABS). The goal of this screen is to find small-molecule inhibitors of the CABS pathway found in ABC-DLBCL lines using a cell-based assay that measures IkappaBalpa stability, which has already been extensively validated in the OCI-Ly3 line (PubChem AID:445; REF: 4). […] Hits from the primary screen were tested in this orthogonal secondary assay. NIH Molecular Libraries Probe Production Network [MLPCN] NIH Chemical Genomics Center [NCGC] MLPCN Grant: R03 DA031086 PI Name: Dr. R. Eric Davis
The IkB-Photinus/Renilla reporter assay differs from the primary assay in that the reporters are constitutively expressed, and based on luciferases that are different from the click beetle luciferases and each other. These differences should help to eliminate artifactual sources of activity specific to the primary assay. This assay uses the Dual-Glo substrate from Promega; extensively validated in a 96-well format, it could be converted to a smaller-well format. All lines needed for the IkB-Photinus/Renilla assay have already been prepared and extensively validated
% is scaled to controls: 0 for no effect and ±100 for the full control effect; potency is read from the fitted curve at half-maximal effect.

Compound	Potency	activity change, negative = inhibition
CCSc1nc(-c2ccccc2)nc(C(Cl)Cl)n1	2.69 µM (active)	
CC[C@]12c3[nH]c4cc(CCC(=O)N(C)C)ccc4c3CCN1C(=O)[C@@H](CC(=O)NCCCN(C)C)C[C@@H]2C(=O)N1CCN(C(=O)c2ccco2)CC1		-12.6%
O=C(Oc1ccc2ccc(OC(=O)N3CCOCC3)cc2c1)N1CCOCC1		5.12%
ClCc1nc2ccccc2c2ccccc12	23.9 µM (active)	
Cc1ccc(C)c(NS(=O)(=O)c2ccc(-c3cnc(C4CC4)o3)cc2)c1		-22.1%
COc1ccc(C(=O)/C=C/c2ccc(OC)c(Cn3nnc4ccccc43)c2)cc1	9.53 µM (active)	
COc1cc(/C=N/NC(=O)NC2CCCCC2)ccc1O		0.432%
Cc1ccc(C(=O)c2cc([N+](=O)[O-])ccc2N2CCCCC2)cc1C		1.06%
Cc1nc(NC(=O)c2cnccn2)ccc1Br		-7.88%
CC1=CC(C)(C)N(S(=O)(=O)c2ccc(C)cc2)c2ccc(C)cc21		-19%
CCOC(=O)C1CCN(S(=O)(=O)c2c(Cl)ccc3nonc23)CC1	3.01 µM (active)	
COc1ccc(/C=C2\CCc3ccccc3C2=O)cc1O	26.9 µM (active)	
CCOC(=O)C1CCN(C(=O)CSc2cc(=O)n(CC)c3ccccc23)CC1		4.83%
Cc1ccc(/C=N/NC(=O)c2cc(-c3ccncc3)nc3ccccc23)o1		1.04%
CCC(=O)Nc1nonc1-c1nc2ccccc2n1Cc1cccc2ccccc12		-1.91%
CCOC(=O)c1c(C)[nH]c(C(=O)N/N=C/c2ccc(Br)cc2)c1C	10.7 µM (active)	
CCOC(=O)C(C)Oc1cccc2c(=O)n(CC(=O)NCc3ccccc3)ccc12 (stereo not drawn)		-22.1%
Cc1cc(NC(=O)CSc2nc3ccccc3c(=O)n2C2CCCC2)no1		1.51%
COc1ccccc1NC(=O)COc1ccc(-c2nn(C)c(=O)c3ccccc23)cc1		-8.93%
O=C(COc1ccccc1-c1ccccc1)N/N=C/c1cccc2ccccc12		-0.961%
COc1cccc(N2CC(O)=C(c3nc4ccccc4s3)C2=N)c1		2.59%
COc1cc(C2C(C#N)=C(N)Oc3cc(N)ccc32)cc(OC)c1OC (stereo not drawn)		-28.5%
NC(=O)c1c(NC(=O)CSc2nc(N)cc(=O)[nH]2)sc2c1CCCC2		-13.8%
CC(C)n1c(SCC(=O)Nc2ccccc2)nc2c1c(=O)n(C)c(=O)n2C		-2.3%
Nc1cc(=O)[nH]c(SCC(=O)Nc2cc(Cl)cc(Cl)c2)n1		19%
Cc1ccc(C(=O)c2cc([N+](=O)[O-])ccc2N2CCCCC2)c(C)c1		-15.6%
CCOc1cc(/C=C2\CN(C)C/C(=C\c3ccc(O)c(OCC)c3)C2=O)ccc1O	5.36 µM (active)	

Compound	Potency	activity change, negative = inhibition
COc1ccc(C(=O)N2CCc3cc(OC)c(OC)cc3C2c2ccc(OC)c(OC)c2)cc1 (stereo not drawn)		-0.384%
Cc1ccccc1NC(=S)N=Nc1c(O)n(C)c2ccc(S(=O)(=O)N3CCOCC3)cc12		-22.4%
Cc1cc(C)cc(NS(=O)(=O)c2ccc(-c3cnc(C4CC4)o3)cc2)c1		25.8%
COc1ccc(S(=O)(=O)N2CCOCC2)cc1NC(=O)/C=C/c1ccc(F)cc1		2.91%
COc1ccccc1-c1noc(CSc2nc(N)cc(=O)[nH]2)n1		-1.85%
Cc1c(CCC(=O)NCCC(=O)O)c(=O)oc2c(C)c3oc4c(c3cc12)CCCC4		-15.5%
Cc1c(CCC(=O)N[C@@H](C)C(=O)O)c(=O)oc2cc3oc4c(c3cc12)CCCC4		-1.27%
CCC(NC(=O)CCc1c(C)c2cc3c4c(oc3cc2oc1=O)CCCC4)C(=O)O (stereo not drawn)		-10.2%
COc1ccc(/C=N\NC(=O)c2ccccc2F)cc1COc1ccc(F)cc1F		-2%
Oc1cccc(Nc2nc(N3CCOCC3)nc(N3CCOCC3)n2)c1		-26.5%
S=c1[nH]nc(-c2ccco2)n1/N=C/C(Cl)=C/c1ccccc1	26.9 µM (active)	
Cn1c(=O)n(Cc2ccccc2Cl)c2ccccc21		7.35%
CCOC(=O)c1[nH]c2c(c1C)C(=O)CC(c1ccc(F)cc1)C2 (stereo not drawn)		8.44%
O=C(CCCN1C(=O)/C(=C/c2ccccc2OC(F)F)SC1=S)Nc1cccnc1	30.1 µM (active)	
CCn1ncc(C2=NOC(C(=O)NCc3ccccc3)C2)c1C (stereo not drawn)		-18.4%
CCN(C(=O)COC(=O)c1cc([N+](=O)[O-])ccc1N1CCOCC1)c1ccccc1		-5.41%
CCOc1cc(/C=N\NC(N)=O)cc(Br)c1OC(C)C		-6.49%
Cc1cc(Cl)n2c(nc3cc(F)c(F)cc32)c1C#N	1.69 µM (active)	
CC[C@]12c3[nH]c4cc(CCC(=O)N(C)C)ccc4c3CCN1C(=O)[C@@H](CC(=O)NCc1ccco1)C[C@@H]2C(=O)N1CCN(C(=O)c2ccco2)CC1		7.44%
CC(C)N1C(=O)/C(=C\c2nc3ccccc3c(=O)[nH]2)c2ccccc21	23.9 µM (active)	
CCc1ccc(CCC(=O)Nc2ncc(Cc3ccccc3Cl)s2)o1		-12.8%
CCCC(=O)OCCNc1cc(Sc2nccn2C)c2nonc2c1[N+](=O)[O-]	3.79 µM (active)	
Cc1ccccc1C(=O)Oc1ccc2ccc(O)cc2c1		1.03%
COc1ccc(/C=C/C(=O)Nc2cc(S(=O)(=O)N3CCOCC3)ccc2OC)cc1		-11%
CN(C)/C=N/c1sc2c(c1C#N)CCCC2		0.366%
COc1ccc(/C=C/c2ccncc2)cc1OC		1.23%
